Data published in PubChem BioAssay (NCI).
About 79,000 compounds went through this panel and 15% of them were active in at least one assay; those are over-represented in the sample as a whole. Activity calls are given as the source filed them. No stated cut-off is given here; in the data, active means growth inhibition above about 70%; inactive means the rest.

Assay: NCI Yeast Anticancer Drug Screen. Data for the wt2 strain (AID 169);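 further: 0% = growth of vehicle-treated yeast cultures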
Details: S. cerevisiae wt2 strain growth inhibition, hits give high values
Description: Growth inhibition of yeast strains with defined genetic alterations is measured as a screen for potential anti-cancer activity. Selected strains with alterations in DNA damage repair or cell cycle control were exposed to compounds and growth inhibition was measured relative to vehicle treated controls. The strain used in this assay is wt2

Measured: growth inhibition

O=C(O)c1cccc(-c2c3ccc(=O)cc-3oc3cc(O)ccc23)c1
inactive: at 1.2 µM -33% | at 3.7 µM -31% | at 11.0 µM -1%
active: at 33.0 µM 76% | at 100.0 µM 95%

Oc1ccc(NCn2c(=S)sc3ccccc32)cc1
inactive: at 1.2 µM -28% | at 3.7 µM -14% | at 11.0 µM -10% | at 33.0 µM 64%
active: at 100.0 µM 97%

Cc1ccc2ccc(O)cc2c1
inactive: at 1.2 µM -18% | at 3.7 µM -19% | at 11.0 µM -21% | at 33.0 µM -20% | at 100.0 µM 56%

Cc1ccc(Nc2nc3c(=O)n(C)c(=O)n(C)c3nc2Nc2ccc(C)cc2)cc1
inactive: at 1.2 µM 0% | at 3.7 µM -1% | at 11.0 µM -1% | at 33.0 µM -2% | at 100.0 µM 12%

OC1(c2ccccc2)CSC2=Nc3ccccc3C3CCN1N23 (stereo not given)
active: at 100.0 µM 94%
inactive: at 1.2 µM -47% | at 3.7 µM -39% | at 11.0 µM -34% | at 33.0 µM -1%

c1ccc2c(c1)Oc1cccc3cccc-2c13
inactive: at 1.2 µM 2% | at 3.7 µM 0% | at 11.0 µM 1% | at 33.0 µM 15% | at 100.0 µM 36%

Nc1nc(-c2cccnc2)cc(-c2cc(-c3cccnc3)nc(N)n2)n1
inactive: at 1.2 µM -1% | at 3.7 µM 0% | at 11.0 µM 1% | at 33.0 µM -1% | at 100.0 µM 0%

CCNc1nnc(CSc2nc(-c3ccccc3)c(-c3ccccc3)[nH]2)s1
inactive: at 1.2 µM -3% | at 3.7 µM -9% | at 11.0 µM -37%
active: at 33.0 µM 92% | at 100.0 µM 83%
